SMILES strings stand for the structures. Among all 340,000 compounds or so, about 420 (0.12%) were called active. Entries that show only a call come without a potency. Inconclusive results (about 10%) are left out. Calls follow the shape of the dose curve; as a rule, active = well fitted activation curve with a large enough effect; inconclusive = small, poorly fitted or top-dose-only effect, or another doubt; inactive = no such curve, though single readings can be large or run the other way; cell line not stated here. The full list was thinned out, with actives kept by preference.
Potency is read from the fitted curve at half-maximal effect.

A short description of the experiment: qHTS for Agonist of gsp, the Etiologic Mutation Responsible for Fibrous Dysplasia/McCune-Albright Syndrome: qHTS. Also: nearly all actives have a fitted effect of over 60% in size. Particulars: gsp mutant cells, cAMP HTRF, 30 min; series mostly up to 76.9 µM. The source says:
McCune-Albright syndrome (MAS) is a rare disease caused by somatic mutations in Gsgsp), a widely expressed protein central in signal transduction from G-coupled protein receptors (GPCRs). The disease symptoms are diverse, owing to the fact that the patients are mosaics with varying degrees of tissue involvement. Greater than 90% of the mutations in Gs in MAS occur at the R201 position and are equally divided between R201H and R201C. The R201 residue is central in the intrinsic GTPase activity of Gs and the H and C mutations lead to loss of, or impairment of, the GTPase activity. The intrinsic GTPase activity is necessary to terminate the interaction between Gs and adenylate cyclase, and to terminate the cAMP-mediated signaling of the given GPCR pathway. Thus, these activating mutations lead to ligand-independent activation of GPCR pathways. The tissue phenotype is determined by the role of Gs in the function of a given cell, and excess Gs/cAMP signaling in that cell. For example, pituitary somatotrophs overproduce growth hormone in a growth hormone releasing hormone-independent fashion, and gigantism/acromegaly ensues. Skeletal stem cells in the bone marrow behave as if they are under constant parathyroid hormone stimulation and fail to differentiate into osteoblasts and osteocytes, and proliferate as immature osteogenic cells and lead to the marrow fibrosis of fibrous dysplasia of bone. The goal of this project is to identify molecules with stimulatory activity at gsp mutations that will not only allow for in-depth study of the underlying molecular and cellular pathophysiology, but also serve as compounds from which drugs to treat FD/MAS can be developed NIH Chemical Genomics Center [NCGC] NIH Molecular Libraries Probe Centers Network [MLPCN] MLPCN Grant: IRP-FT-DE-2011-01 Assay Submitter (PI): Michael Collins, NIDCR
1.#Seed 2000 cells/well in 6 ul DMEM 10% FBS, 1% Pen/Strep, 0.5 mg/ml G418 2.#Incubate 16-24 hr at 37C, 5% CO2, 95% humidity 3.#Aspirate leaving 1 ul residual volume 4.#Dispense 5 ul/well DPBS + 1 mM CaCl2, 0.5 mM MgCl2, 0.05% BSA, 0.005% Tween 20 5.#Aspirate leaving 2 ul residual volume 6.#Dispense 23 nl/well compounds in DMSO 7.#Dispense 1 ul/well 300 uM Ro-20174 in DMEM 10% FBS 8.#Incubate 30 min at 37C, 5% CO2, 95% humidity 9.#Dispense 1.5 ul/well HTRF reagent: cAMP-d2 in lysis buffer 10.#Dispense 1.5 ul/well HTRF reagent: anti-cAMP antibody-K in lysis buffer 11.#Incubate 30 min at room temperature 12.#Detect HTRF signal using EnVision plate reader
A general note: Quantitative high-throughput screening tests each substance at several concentrations.
Regarding `O=C(COC(=O)CCc1c[nH]c2ccccc12)Nc1cccc(Cl)c1`, the Potency result is “inactive”.

For the molecule `C[C@@H]1CN([C@@H](C)CO)C(=O)c2cc(NS(C)(=O)=O)ccc2O[C@@H](C)CCCCO[C@H]1CN(C)C(=O)Nc1ccc2c(c1)OCO2`, the Potency result is “inactive”.

`O=C(NCCN1CCOCC1)c1ccc2c(c1)N(Cc1cccc(Cl)c1)C(=O)c1ccccc1S2(=O)=O`: the Potency result is “inactive”.

On to `C[C@H]1CN([C@@H](C)CO)C(=O)c2cc(-c3ccccc3F)cnc2O[C@H]1CN(C)C(=O)C1CCOCC1`, for which the Potency entry is “inactive”.

Consider `CCOc1cc(/C=N/NC(=O)c2ccncc2)cc(Br)c1O`, for which the Potency result is “inactive”.

In the case of `COc1cc2c(cc1OC)CN(C(C)C(=O)Nc1cccc(S(=O)(=O)N3CCOCC3)c1)CC2` (stereo unspecified), the Potency is 10 µM (active).

Consider `COc1ccccc1-c1n[nH]nc1C1=CC(=O)CC(C)(C)C1`, for which the Potency entry is “inactive”.

In the case of `CCN(CC)C(=O)C1=C(C)N(Cc2ccc(F)cc2)C(=O)C(CC(=O)NCc2cccc3ccccc23)C1` (stereo unspecified), the Potency entry was “inactive”.

For the molecule `CC1=C(C(=O)N2CCOCC2)CC(CC(=O)NCC2CCCCC2)C(=O)N1Cc1ccc(F)cc1` (stereo unspecified), the Potency result is “inactive”.

Consider `CCCCCCNC(=O)O[C@H]1CN(C(=O)OC(C)C)N(C(=O)OC(C)C)[C@@H]2CN(S(=O)(=O)c3ccc(C)cc3)C[C@]12O`, for which the Potency result is “inactive”.

Regarding `COc1ccc(CN2C(=O)C(CC(=O)NCCCCc3ccccc3)CC(C(=O)N3CCOCC3)=C2C)cc1` (stereo unspecified), the Potency result is “inactive”.

In the case of `NC(=S)NN=Cc1ccc(OC(=O)COc2cc(Cl)c(Cl)cc2Cl)cn1`, the Potency result was “inactive”.

Consider `CCCc1ccc(S(=O)(=O)N2CCN(C(=O)c3cc(C)on3)CC2)cc1`, for which the Potency result was “inactive”.

As to `CC1(C)CN(CCc2ccccc2)C(=O)[C@H]1CC(=O)Nc1ccc(Br)cc1`, the Potency entry was “inactive”.

Turning to `COc1ccc(-c2ccc(CN3C(C(C)C)C(=O)N(Cc4cn(CC5CCCCC5)nn4)CCS3(=O)=O)cc2)cn1` (stereo unspecified), the Potency result is “inactive”.

On to `O=C(NCCN1CCOCC1)C1CCN(S(=O)(=O)c2ccccc2)CC1`, for which the Potency result was “inactive”.

Consider `COC(=O)c1ccccc1NC(=S)NC(=O)c1ccccc1F`, for which the Potency entry was “inactive”.

For `CCc1noc(C)c1C(=O)OCC(=O)c1ccc(NC(=O)CC(C)C)cc1`, the Potency entry was “inactive”.

Regarding `COC(=O)C(C)Sc1ccc2nnc(-c3cccc(F)c3)n2n1` (stereo unspecified), the Potency was 10 µM (active).

On to `COCOCCn1cc(CN2CCS(=O)(=O)N(Cc3ccc(-c4ccccc4)cc3)C(CC(C)C)C2=O)nn1` (stereo unspecified), for which the Potency result was “inactive”.

For the molecule `CCN1CCN(CCNC(=O)c2ccc3c(c2)NC(=O)/C(=C\c2cccc(Cl)c2)S3)CC1`, the Potency entry is “inactive”.

As to `Cc1ccc(C(=O)N[C@H](C(=O)N2CCN(c3ncccn3)CC2)C(C)C)cc1`, the Potency result was “inactive”.

As to `O=C(c1ncn2c1c(=O)[nH]c1ccccc12)N1CCc2ccccc2C1`, the Potency entry is “inactive”.

Regarding `COc1ccc(NC(=O)CCCOc2ccc(C(C)=O)cc2)cc1S(=O)(=O)N1CCCCC1`, the Potency entry was “inactive”.

For the molecule `O[C@H]1C[C@H](c2ccc(Cl)cc2)N(Cc2cccs2)C[C@@H]1n1cc(C2CC2)nn1`, the Potency result is “inactive”.

As to `COc1ccc(CN2C(=O)C(CC(=O)NCCN3CCOCC3)CC(C(=O)N(C(C)C)C(C)C)=C2C)cc1` (stereo unspecified), the Potency entry is “inactive”.
